# Experimental data taken from ChEMBL document CHEMBL4513216, “Probing the Open Global Health Chemical Diversity Library for Multistage-Active Starting Points for Next-Generation Antimalarials” (ACS Infect Dis, 2020).
# Screen size: about 69,000 compounds; about 8,600 (12%) showed an effect of 50% or more. Shown is part of a subset that was picked to be rich in strong results.
# Tested on: Plasmodium berghei
# Assay: Screen against P. berghei liver stage (PbLuc), transformed with Luciferase, at 10uM
# Format: functional, HepG2
# Conditions: tested at 10 uM
row,Structure (SMILES),INHIBITION [%]
1,Cn1ccc2c(C(=O)NCCCN3CCOCC3)cccc21,22.2
2,O=C(Cc1cccs1)NC1CCN(c2cccc(F)c2)CC1,4.71
3,COc1cc(F)c(NCc2nc3ccccc3n2C)cc1OC,59.8
4,O=C(NCC1CCCO1)C1CCN(Cc2nc(C3CC3)no2)CC1 (stereo not drawn),40.2
5,Cc1ccnc(N2CCC(OCCN3CCCCC3)C2)n1 (stereo not drawn),48.9
6,COCCN1CCCn2cnc(CNC(=O)N(C)C)c2C1,29.8
7,CN(C)C(=O)CN1C[C@H]2CC[C@@H](C1)N(C(=O)Cc1ccccc1Cl)C2,25.1
8,O=C(c1cnccn1)N1CC2(CCN(Cc3ccsc3)C2)C1,23.3
9,CC(C)N1CCN(C(=O)c2csc3nc(-c4ccc(Cl)cc4)cn23)CC1,37.9
10,Cc1cc(=O)n(CC(=O)NC2CCCCC2)c2ccccc12,70.1
11,Cc1nn(-c2ccccc2)c(C)c1-c1ccnc(N2CCCOCC2)n1,-54.3
12,Cn1ccc(C(=O)NCc2cccc(CN3CCCC3)c2)cc1=O,48.8
13,CC(C)=CCC1(CO)CCCN(Cc2nccs2)C1 (stereo not drawn),-21.1
14,CC(C)(C)NC(=O)COc1ccc(Oc2ccccn2)cc1,23.7
15,CCn1cc(CN2CCN(C(=O)c3cc(Br)cs3)CC2)c(C)n1,38.3
16,Fc1cccc(-c2c[nH]c(C3CCCN3)n2)c1 (stereo not drawn),-4.62
17,CN(CC(=O)N1CCCCC1Cn1cccn1)C1CC1 (stereo not drawn),-79.3
18,CC(C)N(CC(=O)Nc1ccc(Br)cc1Cl)Cc1cccnc1,73.2
19,Cc1cnn(CC2CN(CCCS(=O)(=O)N(C)C)CCO2)c1 (stereo not drawn),77.8
20,CN(CC1(C)COC1)C(=O)c1cc(-c2cnn(C)c2)nc2ccccc12,9.7
21,Cn1cnc2ccc(NC(=O)CCCn3cccn3)cc2c1=O,2.84
22,CS(=O)(=O)NC1CCCN(C(=O)COCc2ccccc2)C1 (stereo not drawn),-75.98
23,COc1ccccc1C(=O)Nc1c(F)c(C(=O)NC2CCCC2)nn1C,4.48
24,CC(C)COC(=O)N1CC(=O)N(Cc2ccco2)CC(O)C1 (stereo not drawn),47.2
25,CC(C)Cc1nc(NC(=O)c2cc(-c3cccnc3)n[nH]2)n[nH]1,40.1
26,C1CCC(c2nnc3sc(C4CCCO4)nn23)C1 (stereo not drawn),49.4
27,CC(C)c1cc(N2CCC[C@H](N)C2)n2nccc2n1,13

row,Structure (SMILES),INHIBITION [%]
1,CN(Cc1ccsc1)C(=O)c1nc(N2CCCC2)ncc1Cl,-0.232
2,Cc1ccc2c(n1)N(Cc1ccncc1)CCN(S(C)(=O)=O)C2,36.9
3,c1cnc(-c2cnc(N3CCSCC3)nc2C2CCCO2)cn1 (stereo not drawn),27.9
4,CC(=O)NC1CCCN(C(=O)NCc2cccnc2)C1 (stereo not drawn),-51.5
5,Cc1cnc2c(C(=O)N3CCCC(OCc4ccccn4)C3)cnn2c1 (stereo not drawn),37.9
6,CCOCc1ccc(CNc2cncc(-n3cccn3)n2)cc1,80.6
7,N#CC1CCCN(C(=O)Cn2ncc(N3CCCC3)cc2=O)C1 (stereo not drawn),44.9
8,Cc1cc(C)nc(C2CCN(C(=O)c3c(C)noc3C)C2)n1 (stereo not drawn),-8.12
9,Cc1cc(=O)n(CCNS(=O)(=O)c2cccc(C(F)(F)F)c2)cn1,68.5
10,Cc1cccc(CN2CCCn3c(nnc3CN3CCCC3=O)C2)n1,24.8
11,CCOC(C)c1noc(CN2CCN(CC3CCCC3)CC2)n1 (stereo not drawn),28
12,CC(=O)NC1CCCN(Cc2ccn(C)c(=O)c2)C1 (stereo not drawn),-4.4825
13,Cc1ncsc1CCN(C)C(=O)CN1CCCCC1=O,39.4
14,Cc1nn(C)c(C)c1-c1nc2cc(S(=O)(=O)N3CCCC3)ccc2n1C,-28
15,Cc1ncncc1C(=O)N1CCCC1c1c(C)nn(C)c1Cl (stereo not drawn),1.78
16,CNc1cccc(C2CCCN(C(=O)c3coc(C)n3)C2)n1 (stereo not drawn),41.2
17,Cc1noc(-c2ccc(N3CCCC(C(=O)O)C3)nc2)n1 (stereo not drawn),-19.2
18,Cc1nc(N)nc(C)c1CC(=O)N1CCCCC1c1cccc(F)c1 (stereo not drawn),19.3
19,O=C(CCCOc1ccc(F)cc1F)N1CCCC(n2cccn2)C1 (stereo not drawn),11.4
20,COc1ncccc1C(=O)NC1(c2cccc(F)c2)CCOCC1,65.3
21,O=S(=O)(CCNCc1cc(O)c2cc(F)ccc2n1)N1CCCC1,58.2
22,COc1ccc2c(c1)C(C(=O)N(C)CCc1scnc1C)CC(=O)N2 (stereo not drawn),44.3
23,COCC1CCN(C(=O)c2cn(Cc3ccccc3C(F)(F)F)nn2)C1 (stereo not drawn),-49.3
24,CN1CCN(C2CCN(c3ccnc(-c4ccccc4)n3)CC2)C1=O,91.1
25,CNS(=O)(=O)Cc1cccc(CNc2ccc(C#N)cn2)c1,-55
26,CNC(=O)[C@H]1C[C@H]2OCC[C@H]2N(Cc2ccc(C)o2)C1,10.3
